PubChem BioAssay (NCATS)
Results filed as inconclusive are left out. The source made the active and inactive calls. Unless noted, calls come from the whole dose curve; as a rule, active = well fitted curve in either direction with a large enough effect (not every such curve was filed as active); inconclusive = small, poorly fitted or top-dose-only effect, or another doubt; inactive = flat fitted curve, though single readings scatter.

Columns and labels:
[1] = AP1 Signaling Pathway (AID 357); settings: ME-180 AP-1-bla reporter, EGF-induced, beta-lactamase ratio, 5 h; at 17.2 µM (top of the series) unless noted;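 note: ME-180 reporter cells stimulated with EGF at its EC50 level; % is set by controls: 0 for no effect and ±100 for the full control effect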
Method in brief: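 Titration-series screen for positive or negative modulators of EC50 EGF-induced signaling in ME-180 cells carrying an AP-1-driven beta-lactamase reporter. After 5 hours at 37 degrees Celsius, CCF4 460nm/530nm emission ratio gave %Activity; AC50 values derived.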

[2] = NFAT Signaling Pathway (AID 444); settings: Jurkat NFAT-bla M1, carbachol, beta-lactamase ratio, 5 h; at 17.2 µM (top of the series) unless noted;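 note: carbachol stimulus at about its EC50 of 1 µM final; % is set by controls: 0 for no effect and ±100 for the full control effect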
Method in brief: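 Jurkat cells with NFAT-driven β-lactamase reporter and co-expressed M1 receptor, stimulated with carbachol (final 1 uM, ~EC50), compound titration, 5 h at 37 °C. CCF4 loaded 1 h at RT; 460/530 nm ratio gave %activity and AC50.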

[3] = Stat Signaling Pathway (AID 446); settings: ME-180 SIE beta-lactamase reporter, IL-6 stimulated, 5 h; at 17.2 µM (top of the series) unless noted;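 note: ME-180 cervical cancer cells given 40 pM IL-6 alongside compound; SIE-controlled beta-lactamase reporter measured as 460/530 nm FRET emission ratio; % is set by controls: 0 for no effect and ±100 for the full control effect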
Method in brief: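 ME-180 SIE-bla cells; overnight plating; cpd + IL-6 40 pM, 5 h, 37 C; LiveBLAzer 2.5 h RT; 460/530 nm emission ratio. Normalized to 300 pM IL-6 and 125 nM JAK inhibitor controls.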

[4] = target: Glucocorticoid receptor (Homo sapiens) (UniProt P04150); assay: GR-GFP Redistribution (AID 450;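 active = compounds whose dose series gives a full or clear partial fitted curve of increased nuclear translocation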; note: potency is the fitted concentration of half-maximal effect)
Chain of Glucocorticoid receptor (Homo sapiens) (P04150 whole entry, looked up): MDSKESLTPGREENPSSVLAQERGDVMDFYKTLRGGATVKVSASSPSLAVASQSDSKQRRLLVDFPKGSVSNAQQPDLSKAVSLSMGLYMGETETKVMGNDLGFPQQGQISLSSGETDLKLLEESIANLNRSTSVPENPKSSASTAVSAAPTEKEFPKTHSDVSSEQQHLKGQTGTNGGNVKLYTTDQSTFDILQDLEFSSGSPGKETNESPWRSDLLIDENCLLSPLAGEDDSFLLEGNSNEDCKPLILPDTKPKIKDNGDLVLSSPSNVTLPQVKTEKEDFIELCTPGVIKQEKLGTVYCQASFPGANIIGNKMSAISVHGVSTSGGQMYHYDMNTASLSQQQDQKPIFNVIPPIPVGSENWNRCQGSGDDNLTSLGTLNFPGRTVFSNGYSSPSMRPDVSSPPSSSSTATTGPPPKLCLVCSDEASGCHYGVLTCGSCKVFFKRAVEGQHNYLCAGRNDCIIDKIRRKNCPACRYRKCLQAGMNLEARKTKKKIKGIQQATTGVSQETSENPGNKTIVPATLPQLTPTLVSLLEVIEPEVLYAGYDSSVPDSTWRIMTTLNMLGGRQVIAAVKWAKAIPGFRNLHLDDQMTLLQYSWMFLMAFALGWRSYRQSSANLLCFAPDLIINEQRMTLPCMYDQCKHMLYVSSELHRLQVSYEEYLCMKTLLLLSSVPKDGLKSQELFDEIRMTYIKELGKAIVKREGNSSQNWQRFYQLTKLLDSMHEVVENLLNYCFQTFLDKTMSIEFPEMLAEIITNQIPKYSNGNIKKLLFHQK

## O=C1NC2c3ccccc3C(=O)N2c2c1cnn2-c1ccccc1 (configuration not stated)
[1]
  activity change, negative = inhibition: -6.7% (inactive)
[2]
  activity change, negative = inhibition: -1.9% (inactive)
[3]
  activity, negative = inhibition: -7.17% (inactive)
[4]
  Potency: > 20.6 µM (inactive)

## COc1cc(C2Nc3cccc4cccc(c34)N2)cc(OC)c1OC(C)=O
[1]
  activity change, negative = inhibition: 19.9% (inactive)
[2]
  activity change, negative = inhibition: 3.51% (inactive)
[3]
  activity, negative = inhibition: 9.71% (inactive)
[4]
  Potency: > 20.6 µM (inactive)

## CCC1(C)Cc2c(sc3nc4n(c(=O)c23)CCS4)CO1 (configuration not stated)
[1]
  activity change, negative = inhibition: -20.5% (inactive)
[2]
  activity change, negative = inhibition: -16.6% (inactive)
[3]
  activity, negative = inhibition: -2.05% (inactive)
[4]
  Potency: > 20.6 µM (inactive)

## Nc1ccc(Cl)cc1/C(=N/O)c1ccccc1
[1]
  activity change, negative = inhibition: -16.4% (inactive)
[2]
  activity change, negative = inhibition: -13.5% (inactive)
[3]
  activity, negative = inhibition: -5.27% (inactive)
[4]
  Potency: > 20.6 µM (inactive)

## CN(C)c1ccc(C=NCC2(O)CCOC(C)(C)C2)cc1 (configuration not stated)
[1]
  activity change, negative = inhibition: -0.248% (inactive)
[2]
  activity change, negative = inhibition: -9.77% (inactive)
[3]
  activity, negative = inhibition: 8.53% (inactive)
[4]
  Potency: > 20.6 µM (inactive)

## CCCOc1ccc(C2/C(=C(/O)c3ccccc3)C(=O)C(=O)N2CCCN(C)C)cc1OC (configuration not stated)
[1]
  activity change, negative = inhibition: 13.7% (inactive)
[2]
  activity change, negative = inhibition: 3.58% (inactive)
[3]
  activity, negative = inhibition: 10.3% (inactive)
[4]
  Potency: > 20.6 µM (inactive)

## C=C1[C@@H](C)C2[C@H](Cc3ccccc3)NC(=O)[C@]23OC(=O)CC[C@H](O)CCC[C@H](C)C/C=C/[C@H]3[C@@H]1O (some centres not stated)
[1]
  activity change, negative = inhibition: -80.8% (active)
[2]
  activity change, negative = inhibition: -7.27% (inactive)
[3]
  activity, negative = inhibition: -14.9% (inactive)
[4]
  Potency: > 20.6 µM (inactive)

## COC(=O)CSc1nc(C)c(Oc2ccccc2)c(=O)[nH]1
[1]
  activity change, negative = inhibition: 22.2% (inactive)
[2]
  activity change, negative = inhibition: 15.3% (inactive)
[3]
  activity, negative = inhibition: 7.32% (inactive)
[4]
  Potency: > 20.6 µM (inactive)

## Cc1ccc2[nH]c3c(c2c1)CCCC3C(N)=O (configuration not stated)
[1]
  activity change, negative = inhibition: -5.19% (inactive)
[2]
  activity change, negative = inhibition: -1.59% (inactive)
[3]
  activity, negative = inhibition: 8.83% (inactive)
[4]
  Potency: > 20.6 µM (inactive)

## COC(=O)CNC(=O)c1c(C)cc(=O)oc1C
[1]
  activity change, negative = inhibition: 21.5% (inactive)
[2]
  activity change, negative = inhibition: 13.6% (inactive)
[3]
  activity, negative = inhibition: 5.86% (inactive)
[4]
  Potency: > 20.6 µM (inactive)

## CCCC(=O)N1CCc2[nH]c3ccccc3c2C1
[1]
  activity change, negative = inhibition: -13% (inactive)
[2]
  activity change, negative = inhibition: 13.8% (inactive)
[3]
  activity, negative = inhibition: -6.04% (inactive)
[4]
  Potency: > 20.6 µM (inactive)

## N#CCCN(CCC#N)c1nnc(-c2ccccc2)s1
[1]
  activity change, negative = inhibition: 8.96% (inactive)
[2]
  activity change, negative = inhibition: -5.89% (inactive)
[3]
  activity, negative = inhibition: 1.66% (inactive)
[4]
  Potency: > 20.6 µM (inactive)

## CCCCOc1ccc(-c2nnc(N)s2)cc1
[1]
  activity change, negative = inhibition: 2.03% (inactive)
[2]
  activity change, negative = inhibition: 25.3% (inactive)
[3]
  activity, negative = inhibition: 10.7% (inactive)
[4]
  Potency: > 20.6 µM (inactive)

## CCN1CCc2c(C#N)c(N3CCOCC3)nc(NCCO)c2C1
[1]
  activity change, negative = inhibition: 0.329% (inactive)
[2]
  activity change, negative = inhibition: 3.49% (inactive)
[3]
  activity, negative = inhibition: 11.3% (inactive)
[4]
  Potency: > 20.6 µM (inactive)

## COc1cccc(N2CCN(C3CC(=O)N(c4cccc(Cl)c4)C3=O)CC2)c1 (configuration not stated)
[1]
  activity change, negative = inhibition: -3.08% (inactive)
[2]
  activity change, negative = inhibition: 12.6% (inactive)
[3]
  activity, negative = inhibition: -13.6% (inactive)
[4]
  Potency: > 20.6 µM (inactive)

## CCSc1nc(O)c(C2OC(=O)c3c2ccc(OC)c3OC)c(=O)n1-c1ccccc1 (configuration not stated)
[1]
  activity change, negative = inhibition: -10.9% (inactive)
[2]
  activity change, negative = inhibition: 4% (inactive)
[3]
  activity, negative = inhibition: -4.52% (inactive)
[4]
  Potency: > 20.6 µM (inactive)

## O=C1C(=O)N(Cc2cccnc2)C(c2ccccn2)/C1=C(/O)c1ccc(Br)cc1 (configuration not stated)
[1]
  activity change, negative = inhibition: -19.9% (inactive)
[2]
  activity change, negative = inhibition: 15.2% (inactive)
[3]
  activity, negative = inhibition: -10.5% (inactive)
[4]
  Potency: > 20.6 µM (inactive)

## CC1(C)CC(=O)C(C2=NC(C)(C)Cc3ccccc32)=C(O)C1
[1]
  activity change, negative = inhibition: 2.44% (inactive)
[2]
  activity change, negative = inhibition: 2.48% (inactive)
[3]
  activity, negative = inhibition: 0.129% (inactive)
[4]
  Potency: > 20.6 µM (inactive)
